Source: the supplement of paper PMC9446081
About 220 (0.56%) of roughly 39,000 compounds showed activity. For the sample, actives were picked, then their nearest neighbours and some compounds at random. A number with no mark means an inactive call.

What follows are compounds tested on Escherichia coli K-12 BW25113 (assay: relative growth (OD600 normalised to plate interquartile mean) (fraction); higher = less growth inhibition, active = 0.2 or less). Settings: 50 µM; LB; incubation time: overnight (16-24 h).
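Also: Wild-type cells incubated without shaking, value is the mean of two biological replicates.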

Structure (SMILES) | relative growth
COc1ccc(S(=O)(=O)N(C)C[C@H]2OCCCC[C@@H](C)Oc3ccc(NC(=O)Nc4ccc(F)cc4)cc3C(=O)N([C@H](C)CO)C[C@@H]2C)cc1 | 1.07
C[C@H](CO)N1C[C@H](C)[C@H](CN(C)C(=O)Nc2ccc(C(F)(F)F)cc2)Oc2ccc(NC(=O)CCCCCC(=O)Nc3ccccc3N)cc2C1=O | 0.925
CCOC(=O)[C@@H](C)n1ncn2cccc2c1=O | 1.01
O=C1C=CC(=O)N1 | 0.0291 (active)
CC(=O)N(C)C[C@@H]1Oc2ncc(C#C[C@@H](C)O)cc2C(=O)N([C@@H](C)CO)C[C@H]1C | 1.01
Cc1ccc(S(=O)(=O)N(C)C[C@H]2OCCCC[C@H](C)Oc3ccc(NC(=O)Nc4ccccc4)cc3C(=O)N([C@H](C)CO)C[C@@H]2C)cc1 | 1.07
COc1ccc2c(c1OC)C(=O)OC2C1c2c(cc3c(c2OC)OCO3)CCN1C.Cl (stereo unspecified) | 0.0513 (active)
CON=C(C(=O)NC1C(=O)N2C(C(=O)O)=C(CSC(=O)c3ccco3)CSC12)c1csc(N)n1.Cl (stereo unspecified) | 0.0447 (active)
NC(=O)c1cc[n+](CC2=C(C(=O)[O-])N3C(=O)C(NC(=O)C(c4ccccc4)S(=O)(=O)[O-])C3SC2)cc1.[Na+] (stereo unspecified) | 1.08
N[C@H]1CCN(c2nc3c(cc2F)c(=O)c(C(=O)O)cn3-c2ccc(F)cc2F)C1 | 0.17 (active)
C[C@@H]1CN([C@H](C)CO)C(=O)c2cccc(NS(=O)(=O)c3ccc(Cl)cc3)c2O[C@H]1CN(C)C(=O)Nc1cccc2ccccc12 | 1.02
C[C@H]1CCCCO[C@@H](CN(C)S(=O)(=O)c2ccc(Cl)cc2)[C@@H](C)CN([C@@H](C)CO)C(=O)c2cc(NC(=O)NC3CCCCC3)ccc2O1 | 1
Nc1ccc(/C=C/c2ccccc2)cc1 | 0.999
C=C1C(=O)O[C@@H]2/C=C(\CO[C@@H]3O[C@H](CO)[C@@H](O)[C@H](O)[C@H]3O)CC/C=C3\C[C@H](OC3=O)[C@@H]12 | 0.997
COc1nc(C)nc(Cl)c1NC1=NCCN1 | 1.03
C[C@@H]1CN([C@H](C)CO)S(=O)(=O)c2ccc(-c3cncnc3)cc2O[C@H]1CN(C)C(=O)Cc1cccnc1 | 0.98
COc1c(N2CCNC(C)C2)c(F)cc2c(=O)c(C(=O)O)cn(C3CC3)c12 (stereo unspecified) | 0.0431 (active)
O=C(C[C@H]1C[C@H]2c3cc(NC(=O)Cc4ccncc4)ccc3O[C@H]2[C@H](CO)O1)NCCN1CCCCC1 | 1.02
O=C(C[C@H]1CC[C@H]2[C@@H](COC[C@@H](O)CN2S(=O)(=O)c2ccccc2)O1)N1CCOCC1 | 0.964
C[C@H]1CCCCO[C@@H](CN(C)Cc2ccc(C(=O)Nc3ccccc3N)cc2)[C@@H](C)CN([C@@H](C)CO)C(=O)c2cc(N(C)C)ccc2O1 | 0.998
C[C@@H]1CCCCO[C@@H](CN(C)C(=O)C2CCCCC2)[C@@H](C)CN([C@H](C)CO)C(=O)c2cc(NC(=O)CCC(F)(F)F)ccc2O1 | 0.92
C[C@@H]1CN([C@H](C)CO)C(=O)c2cc(NC(=O)C3CC3)ccc2O[C@@H]1CN(C)S(=O)(=O)c1ccccc1 | 0.987

Structure (SMILES) | relative growth
Cc1noc(C)c1S(=O)(=O)Nc1ccc2c(c1)C(=O)N([C@H](C)CO)C[C@@H](C)[C@H](CN(C)C(=O)NC1CCCCC1)O2 | 1.01
Cc1ccc2c(c1)[C@](C)(O)CCS2 | 1.01
C/C=C/c1ccc2c(c1)O[C@@H](CN(C)Cc1ccc(C(=O)O)cc1)[C@@H](C)CN([C@@H](C)CO)S2(=O)=O | 1.02
C[C@@H]1CN([C@H](C)CO)C(=O)c2cc(NS(=O)(=O)c3ccc(F)cc3)ccc2O[C@@H](C)CCCCO[C@H]1CN(C)Cc1ccccc1 | 0.999
C[C@H](CO)N1C[C@H](C)[C@@H](CN(C)Cc2ccc(Oc3ccccc3)cc2)Oc2c(NC(=O)Nc3ccc(C(F)(F)F)cc3)cccc2C1=O | 0.795
CC1=C(C(=O)NCCCN2CCN(c3ccc(F)cc3)CC2)C2(CCN(Cc3ccccc3)CC2)OC1=O | 0.567
COCC#Cc1ccc2c(c1)O[C@@H](CN(C)S(=O)(=O)c1ccc(C)cc1)[C@@H](C)CN([C@H](C)CO)S2(=O)=O | 1.02
C[C@@H](O)c1cccc(C(F)(F)F)c1 | 0.986
COc1ccc2cc1Oc1ccc(cc1)CC1c3c(cc4c(c3Oc3cc5c(cc3OC)CCN(C)C5C2)OCO4)CCN1C (stereo unspecified) | 0.844
C[C@H](CO)N1C[C@H](C)[C@H](CN(C)C(=O)Nc2cccc3ccccc23)Oc2ncc(C#Cc3ccccc3)cc2C1=O | 0.961
Cc1nnc(SCC2=C(C(=O)O)N3C(=O)[C@@H](N)[C@H]3SC2)s1 | 1
NNC(=O)c1c(O)c2c([nH]c1=O)CCCC2 | 0.95
C[C@@H]1CN([C@@H](C)CO)C(=O)c2cc(-c3cccc(C(=O)N(C)C)c3)cnc2O[C@H]1CN(C)C(=O)Cc1ccccn1 | 0.986
C[C@H](CO)N1C[C@H](C)[C@H](CN(C)Cc2ccc(C(=O)O)cc2)Oc2ccc(NC(=O)CCCN(C)C)cc2C1=O | 1.01
C[C@H]1CN([C@@H](C)CO)C(=O)c2cc(NC(=O)C3CC3)ccc2O[C@@H]1CN(C)S(=O)(=O)c1cn(C)cn1 | 0.941
C/C(=C\C(=O)OCCCCCCCCC(=O)O)C[C@@H]1OC[C@H](C[C@@H]2O[C@H]2[C@@H](C)[C@H](C)O)[C@@H](O)[C@H]1O | 0.166 (active)
CC[C@@H](C)CCCCC(=O)N[C@@H](CCN)C(=O)N[C@H](C(=O)N[C@@H](CCN)C(=O)N[C@H]1CCNC(=O)[C@H]([C@@H](C)O)NC(=O)[C@H](CCN)NC(=O)[C@H](CCN)NC(=O)[C@H](CC(C)C)NC(=O)[C@@H](Cc2ccccc2)NC(=O)[C@@H](CCN)NC1=O)[C@@H](C)O | 0.0424 (active)
O=C(O)c1c(O)c2c([nH]c1=O)CCCC2 | 0.104 (active)
Oc1c(Cl)cc(Cl)c(Cl)c1Cc1c(O)c(Cl)cc(Cl)c1Cl | 0.0546 (active)
O=C1NCCN1c1cccnc1 | 1.01
COc1cccc(S(=O)(=O)Nc2ccc3c(c2)OC[C@H](C)N(C(=O)Cc2cccnc2)C[C@H](C)[C@H](OC)CN(C)C3=O)c1 | 0.963
Cc1[nH]c(=O)c(C(=O)O)c2c1CCC2 | 0.994

Structure (SMILES) | relative growth
CCOc1ccc2c(c1)-c1c(ssc1=S)C(C)(C)N2C | 0.993
O=C(O)c1cn(C2CC2)c2cc(N3CCC(O)(COc4ccc(N5C[C@H](CO)OC5=O)cc4F)CC3)c(F)cc2c1=O | 0.111 (active)
CC[C@H]1OC(=O)C[C@@H](O)[C@H](C)[C@@H](O[C@@H]2O[C@H](C)[C@@H](O[C@H]3C[C@@](C)(O)[C@@H](O)[C@H](C)O3)[C@H](N(C)C)[C@H]2O)[C@@H](CC=O)C[C@@H](C)C(=O)/C=C/C(C)=C/[C@@H]1CO[C@@H]1O[C@H](C)[C@@H](O)[C@@H](OC)[C@H]1OC | 0.971
C[C@H](CO)N1C[C@H](C)[C@H](CN(C)S(C)(=O)=O)Oc2c(NC(=O)c3ccc(-c4nccs4)cc3)cccc2C1=O | 0.995
C[C@H](CO)N1C[C@H](C)[C@@H](CN(C)CC2CC2)Oc2c(NS(=O)(=O)c3cn(C)cn3)cccc2C1=O | 0.999
C[C@H](CO)N1C[C@H](C)[C@@H](CN(C)Cc2ccc3c(c2)OCO3)Oc2c(NC(=O)Nc3cccc4ccccc34)cccc2C1=O | 1.01
CO[C@@]1(NC(=O)[C@@H](C(=O)O)c2ccc(O)cc2)C(=O)N2C(C(=O)O)=C(CSc3nnnn3C)CO[C@@H]21 | 0.983
Oc1ccc(Cl)c2cccnc12 | 0.0534 (active)
CCn1cc(C(=O)O)c(=O)c2cnc(N3CCCC3)nc21 | 1.09
CN[C@@H]1[C@H](O[C@H]2[C@H](O[C@@H]3[C@@H](O)[C@H](O)[C@@H](NC(=N)N)[C@H](O)[C@H]3NC(=N)N)O[C@@H](C)[C@]2(O)C=O)O[C@@H](CO)[C@H](O)[C@H]1O | 0.972
CC(C)NC(=O)N(C)C[C@@H]1Oc2c(NC(=O)C3CCOCC3)cccc2C(=O)N([C@@H](C)CO)C[C@H]1C | 0.977
C[C@H]1CN([C@@H](C)CO)C(=O)c2cc(NC(=O)Cn3cnnn3)ccc2O[C@@H]1CN(C)Cc1ccncc1 | 1.02
CNC(=O)NCc1ccc2c(c1)OCO2 | 1
C[C@@H]1CN([C@@H](C)CO)C(=O)Cc2cc(NC(=O)Cc3cn(C)c4ccccc34)ccc2O[C@H]1CN(C)Cc1ccc(C(F)(F)F)cc1 | 1.02
NCc1ccccc1CC(=O)NC1C(=O)N2C(C(=O)O)=C(CSc3nnnn3CC(=O)O)CSC12 (stereo unspecified) | 0.0453 (active)
O=c1[nH]c(=O)n([C@@H]2C[C@@H](O)[C@@H](CO)O2)cc1F | 0.0303 (active)
C/C=C/c1ccc2c(c1)O[C@@H](CN(C)C(=O)c1ccc3c(c1)OCO3)[C@@H](C)CN([C@H](C)CO)S2(=O)=O | 1.01
COc1ccc2c(c1OCc1ccccc1)C[C@@H](C(=O)O)N(C(=O)C(c1ccccc1)c1ccccc1)C2 | 1.02
COc1ccc(CNC(=O)C[C@@H]2CC[C@H]3[C@@H](COc4ccc(NC(=O)C5CC5)cc4C(=O)N3C)O2)cc1 | 1.03
O=C(C[C@@H]1CC[C@@H]2[C@H](COC[C@@H](O)CN2S(=O)(=O)c2cccc(Cl)c2)O1)N1CCOCC1 | 1.01
C[C@H](NC(=O)C[C@@H]1C=C[C@H](NC(=O)CN2CCOCC2)[C@H](CO)O1)c1ccccc1 | 1.02
COc1ccc(NC(=O)Nc2ccc3c(c2)C(=O)N([C@@H](C)CO)C[C@H](C)[C@H](CN(C)C(=O)Nc2ccc4c(c2)OCO4)OCCCC[C@@H](C)O3)cc1 | 1.04
